Measurements reported in the supplement of paper PMC11732987, “Enantioselective OTUD7B fragment discovery through chemoproteomics screening and high-throughput optimisation” (Communications Chemistry, 2025).

Experiments:
Assay in all cases: log2 ratio of Biotin-Ahx-Ub-VS probe labelling (fragment/DMSO); higher = less target engagement (more negative = stronger competition), active = hit call of the paper (q ≤ 0.05, log2 ratio ≤ -1)
Conditions in all cases: compound concentration: 200 uM; treatment time: 3 h
USP34 = USP34 (UniProt Q70CQ2)
How it was run: (§1)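 Fragment (200 µM) or vehicle was incubated for 3 h with triplicate HEK293T lysate samples of 495 µg, which were then treated with Biotin-Ahx-Ub-VS at 0.5 µM final for 1 h. Labelled DUBs were enriched on NeutrAvidin, digested with LysC and trypsin, and analysed by diaPASEF LC-MS/MS. Values are average log2 fragment/vehicle ratios from an unpaired t-test on global-median-normalised Spectronaut label-free quantities, using proteins with ≥2 unique peptides.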

USP36 = target: T1, USP36 (UniProt Q9P275)
T1 sequence (whole entry): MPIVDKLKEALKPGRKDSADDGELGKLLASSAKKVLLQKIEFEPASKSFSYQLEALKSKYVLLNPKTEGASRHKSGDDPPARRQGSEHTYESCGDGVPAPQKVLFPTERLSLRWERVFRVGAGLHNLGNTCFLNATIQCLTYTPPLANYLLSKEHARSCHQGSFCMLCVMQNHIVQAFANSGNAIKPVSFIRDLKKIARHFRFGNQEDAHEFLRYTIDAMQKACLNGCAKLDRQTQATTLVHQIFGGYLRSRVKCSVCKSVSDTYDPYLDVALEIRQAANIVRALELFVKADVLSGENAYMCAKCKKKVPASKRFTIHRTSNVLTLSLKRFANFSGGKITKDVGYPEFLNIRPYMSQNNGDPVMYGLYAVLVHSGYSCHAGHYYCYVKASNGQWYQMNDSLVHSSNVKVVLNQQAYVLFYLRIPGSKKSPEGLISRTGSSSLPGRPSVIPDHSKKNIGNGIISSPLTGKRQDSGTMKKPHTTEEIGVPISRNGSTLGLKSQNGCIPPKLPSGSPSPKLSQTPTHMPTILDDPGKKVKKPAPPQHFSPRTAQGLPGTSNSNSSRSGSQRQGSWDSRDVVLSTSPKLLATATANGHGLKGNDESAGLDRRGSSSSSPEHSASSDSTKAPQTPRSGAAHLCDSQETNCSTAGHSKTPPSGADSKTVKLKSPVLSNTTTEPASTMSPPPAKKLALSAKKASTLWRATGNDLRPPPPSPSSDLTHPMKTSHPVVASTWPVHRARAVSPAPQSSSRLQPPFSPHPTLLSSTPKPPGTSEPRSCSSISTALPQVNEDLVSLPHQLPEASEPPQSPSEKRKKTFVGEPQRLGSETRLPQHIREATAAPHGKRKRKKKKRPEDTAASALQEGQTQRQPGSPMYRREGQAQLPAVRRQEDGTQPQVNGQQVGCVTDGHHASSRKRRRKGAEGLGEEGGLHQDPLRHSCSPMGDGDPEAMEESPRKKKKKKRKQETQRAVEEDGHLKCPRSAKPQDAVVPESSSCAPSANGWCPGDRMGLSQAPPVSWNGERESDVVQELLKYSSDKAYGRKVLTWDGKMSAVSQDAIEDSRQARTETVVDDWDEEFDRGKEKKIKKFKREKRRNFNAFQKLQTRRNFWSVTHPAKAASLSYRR
How it was run: as §1

USP38 = target: T2, USP38 (UniProt Q8NB14)
T2 sequence (whole entry): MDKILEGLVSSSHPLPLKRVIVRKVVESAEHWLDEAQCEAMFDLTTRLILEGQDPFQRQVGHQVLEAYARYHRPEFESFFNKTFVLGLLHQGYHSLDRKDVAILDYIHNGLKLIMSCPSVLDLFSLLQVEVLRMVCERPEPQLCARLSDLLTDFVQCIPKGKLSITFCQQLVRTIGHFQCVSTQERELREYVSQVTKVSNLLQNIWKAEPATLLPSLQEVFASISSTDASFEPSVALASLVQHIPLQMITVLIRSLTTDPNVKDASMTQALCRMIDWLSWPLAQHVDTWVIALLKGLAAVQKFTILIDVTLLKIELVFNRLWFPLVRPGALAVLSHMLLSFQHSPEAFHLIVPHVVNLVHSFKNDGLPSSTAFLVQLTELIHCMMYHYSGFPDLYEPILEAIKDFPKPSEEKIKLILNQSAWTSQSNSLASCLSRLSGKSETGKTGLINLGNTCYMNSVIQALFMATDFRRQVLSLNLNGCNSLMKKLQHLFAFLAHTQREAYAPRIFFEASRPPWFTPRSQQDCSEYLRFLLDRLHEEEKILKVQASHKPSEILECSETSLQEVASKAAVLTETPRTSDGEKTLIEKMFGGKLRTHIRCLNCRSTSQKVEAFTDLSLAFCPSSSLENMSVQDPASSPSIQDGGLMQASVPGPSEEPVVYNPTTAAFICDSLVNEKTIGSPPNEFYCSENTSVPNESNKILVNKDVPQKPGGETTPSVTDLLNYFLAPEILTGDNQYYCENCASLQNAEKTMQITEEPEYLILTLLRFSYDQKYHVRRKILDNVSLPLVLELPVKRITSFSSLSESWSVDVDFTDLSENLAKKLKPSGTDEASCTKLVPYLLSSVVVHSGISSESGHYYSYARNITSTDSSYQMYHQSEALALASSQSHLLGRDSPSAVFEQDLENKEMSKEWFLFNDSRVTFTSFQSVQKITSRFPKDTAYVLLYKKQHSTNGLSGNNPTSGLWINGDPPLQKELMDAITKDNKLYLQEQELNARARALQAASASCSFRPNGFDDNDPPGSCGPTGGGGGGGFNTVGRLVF
How it was run: as §1

USP39 = target: T3, USP39 (UniProt Q53GS9)
T3 sequence (whole entry): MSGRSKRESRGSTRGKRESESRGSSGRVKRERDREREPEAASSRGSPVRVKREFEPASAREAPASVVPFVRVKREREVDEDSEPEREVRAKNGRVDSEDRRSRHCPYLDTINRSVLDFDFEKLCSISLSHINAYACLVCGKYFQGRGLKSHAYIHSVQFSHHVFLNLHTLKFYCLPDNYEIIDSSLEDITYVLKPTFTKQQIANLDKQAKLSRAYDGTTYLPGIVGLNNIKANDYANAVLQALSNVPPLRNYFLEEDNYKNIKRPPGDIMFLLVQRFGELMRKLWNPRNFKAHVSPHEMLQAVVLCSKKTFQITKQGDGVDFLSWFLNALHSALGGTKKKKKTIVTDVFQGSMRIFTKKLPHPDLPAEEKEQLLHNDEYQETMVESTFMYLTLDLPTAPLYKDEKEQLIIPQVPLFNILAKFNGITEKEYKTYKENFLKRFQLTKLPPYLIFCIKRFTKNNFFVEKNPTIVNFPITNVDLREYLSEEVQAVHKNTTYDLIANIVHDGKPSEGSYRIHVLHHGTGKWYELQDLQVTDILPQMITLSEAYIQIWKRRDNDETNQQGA
How it was run: as §1

USP4 = target: T4, USP4 (UniProt Q13107)
T4 sequence (whole entry): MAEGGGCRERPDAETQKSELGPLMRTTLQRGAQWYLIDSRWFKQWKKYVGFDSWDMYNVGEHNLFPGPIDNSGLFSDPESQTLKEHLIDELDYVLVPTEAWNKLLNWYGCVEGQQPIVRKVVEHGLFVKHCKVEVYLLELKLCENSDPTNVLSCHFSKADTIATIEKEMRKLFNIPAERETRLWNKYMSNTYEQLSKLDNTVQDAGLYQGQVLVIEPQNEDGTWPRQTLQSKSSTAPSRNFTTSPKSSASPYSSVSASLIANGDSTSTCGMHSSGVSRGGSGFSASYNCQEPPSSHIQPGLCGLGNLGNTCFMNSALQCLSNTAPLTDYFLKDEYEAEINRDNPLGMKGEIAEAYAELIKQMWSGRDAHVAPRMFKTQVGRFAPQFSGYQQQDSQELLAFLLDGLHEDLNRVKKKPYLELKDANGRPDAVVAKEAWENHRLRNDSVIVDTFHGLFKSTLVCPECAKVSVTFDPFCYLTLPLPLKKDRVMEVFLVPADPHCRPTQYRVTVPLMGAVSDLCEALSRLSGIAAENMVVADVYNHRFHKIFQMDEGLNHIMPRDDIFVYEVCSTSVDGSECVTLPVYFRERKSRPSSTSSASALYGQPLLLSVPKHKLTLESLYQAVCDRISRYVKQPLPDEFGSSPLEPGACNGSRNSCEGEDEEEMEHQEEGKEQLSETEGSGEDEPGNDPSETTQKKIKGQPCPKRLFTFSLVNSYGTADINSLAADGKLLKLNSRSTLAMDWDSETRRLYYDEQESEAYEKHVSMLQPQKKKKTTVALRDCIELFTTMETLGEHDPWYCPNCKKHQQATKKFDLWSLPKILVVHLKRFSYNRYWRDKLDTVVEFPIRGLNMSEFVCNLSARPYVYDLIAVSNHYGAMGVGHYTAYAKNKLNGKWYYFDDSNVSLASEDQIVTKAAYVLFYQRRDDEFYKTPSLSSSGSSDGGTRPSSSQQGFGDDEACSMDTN
How it was run: as §1

Measured: log2 ratio of Biotin-Ahx-Ub-VS probe labelling

Chain of USP34 (Q70CQ2 whole entry, the tested form may be a part): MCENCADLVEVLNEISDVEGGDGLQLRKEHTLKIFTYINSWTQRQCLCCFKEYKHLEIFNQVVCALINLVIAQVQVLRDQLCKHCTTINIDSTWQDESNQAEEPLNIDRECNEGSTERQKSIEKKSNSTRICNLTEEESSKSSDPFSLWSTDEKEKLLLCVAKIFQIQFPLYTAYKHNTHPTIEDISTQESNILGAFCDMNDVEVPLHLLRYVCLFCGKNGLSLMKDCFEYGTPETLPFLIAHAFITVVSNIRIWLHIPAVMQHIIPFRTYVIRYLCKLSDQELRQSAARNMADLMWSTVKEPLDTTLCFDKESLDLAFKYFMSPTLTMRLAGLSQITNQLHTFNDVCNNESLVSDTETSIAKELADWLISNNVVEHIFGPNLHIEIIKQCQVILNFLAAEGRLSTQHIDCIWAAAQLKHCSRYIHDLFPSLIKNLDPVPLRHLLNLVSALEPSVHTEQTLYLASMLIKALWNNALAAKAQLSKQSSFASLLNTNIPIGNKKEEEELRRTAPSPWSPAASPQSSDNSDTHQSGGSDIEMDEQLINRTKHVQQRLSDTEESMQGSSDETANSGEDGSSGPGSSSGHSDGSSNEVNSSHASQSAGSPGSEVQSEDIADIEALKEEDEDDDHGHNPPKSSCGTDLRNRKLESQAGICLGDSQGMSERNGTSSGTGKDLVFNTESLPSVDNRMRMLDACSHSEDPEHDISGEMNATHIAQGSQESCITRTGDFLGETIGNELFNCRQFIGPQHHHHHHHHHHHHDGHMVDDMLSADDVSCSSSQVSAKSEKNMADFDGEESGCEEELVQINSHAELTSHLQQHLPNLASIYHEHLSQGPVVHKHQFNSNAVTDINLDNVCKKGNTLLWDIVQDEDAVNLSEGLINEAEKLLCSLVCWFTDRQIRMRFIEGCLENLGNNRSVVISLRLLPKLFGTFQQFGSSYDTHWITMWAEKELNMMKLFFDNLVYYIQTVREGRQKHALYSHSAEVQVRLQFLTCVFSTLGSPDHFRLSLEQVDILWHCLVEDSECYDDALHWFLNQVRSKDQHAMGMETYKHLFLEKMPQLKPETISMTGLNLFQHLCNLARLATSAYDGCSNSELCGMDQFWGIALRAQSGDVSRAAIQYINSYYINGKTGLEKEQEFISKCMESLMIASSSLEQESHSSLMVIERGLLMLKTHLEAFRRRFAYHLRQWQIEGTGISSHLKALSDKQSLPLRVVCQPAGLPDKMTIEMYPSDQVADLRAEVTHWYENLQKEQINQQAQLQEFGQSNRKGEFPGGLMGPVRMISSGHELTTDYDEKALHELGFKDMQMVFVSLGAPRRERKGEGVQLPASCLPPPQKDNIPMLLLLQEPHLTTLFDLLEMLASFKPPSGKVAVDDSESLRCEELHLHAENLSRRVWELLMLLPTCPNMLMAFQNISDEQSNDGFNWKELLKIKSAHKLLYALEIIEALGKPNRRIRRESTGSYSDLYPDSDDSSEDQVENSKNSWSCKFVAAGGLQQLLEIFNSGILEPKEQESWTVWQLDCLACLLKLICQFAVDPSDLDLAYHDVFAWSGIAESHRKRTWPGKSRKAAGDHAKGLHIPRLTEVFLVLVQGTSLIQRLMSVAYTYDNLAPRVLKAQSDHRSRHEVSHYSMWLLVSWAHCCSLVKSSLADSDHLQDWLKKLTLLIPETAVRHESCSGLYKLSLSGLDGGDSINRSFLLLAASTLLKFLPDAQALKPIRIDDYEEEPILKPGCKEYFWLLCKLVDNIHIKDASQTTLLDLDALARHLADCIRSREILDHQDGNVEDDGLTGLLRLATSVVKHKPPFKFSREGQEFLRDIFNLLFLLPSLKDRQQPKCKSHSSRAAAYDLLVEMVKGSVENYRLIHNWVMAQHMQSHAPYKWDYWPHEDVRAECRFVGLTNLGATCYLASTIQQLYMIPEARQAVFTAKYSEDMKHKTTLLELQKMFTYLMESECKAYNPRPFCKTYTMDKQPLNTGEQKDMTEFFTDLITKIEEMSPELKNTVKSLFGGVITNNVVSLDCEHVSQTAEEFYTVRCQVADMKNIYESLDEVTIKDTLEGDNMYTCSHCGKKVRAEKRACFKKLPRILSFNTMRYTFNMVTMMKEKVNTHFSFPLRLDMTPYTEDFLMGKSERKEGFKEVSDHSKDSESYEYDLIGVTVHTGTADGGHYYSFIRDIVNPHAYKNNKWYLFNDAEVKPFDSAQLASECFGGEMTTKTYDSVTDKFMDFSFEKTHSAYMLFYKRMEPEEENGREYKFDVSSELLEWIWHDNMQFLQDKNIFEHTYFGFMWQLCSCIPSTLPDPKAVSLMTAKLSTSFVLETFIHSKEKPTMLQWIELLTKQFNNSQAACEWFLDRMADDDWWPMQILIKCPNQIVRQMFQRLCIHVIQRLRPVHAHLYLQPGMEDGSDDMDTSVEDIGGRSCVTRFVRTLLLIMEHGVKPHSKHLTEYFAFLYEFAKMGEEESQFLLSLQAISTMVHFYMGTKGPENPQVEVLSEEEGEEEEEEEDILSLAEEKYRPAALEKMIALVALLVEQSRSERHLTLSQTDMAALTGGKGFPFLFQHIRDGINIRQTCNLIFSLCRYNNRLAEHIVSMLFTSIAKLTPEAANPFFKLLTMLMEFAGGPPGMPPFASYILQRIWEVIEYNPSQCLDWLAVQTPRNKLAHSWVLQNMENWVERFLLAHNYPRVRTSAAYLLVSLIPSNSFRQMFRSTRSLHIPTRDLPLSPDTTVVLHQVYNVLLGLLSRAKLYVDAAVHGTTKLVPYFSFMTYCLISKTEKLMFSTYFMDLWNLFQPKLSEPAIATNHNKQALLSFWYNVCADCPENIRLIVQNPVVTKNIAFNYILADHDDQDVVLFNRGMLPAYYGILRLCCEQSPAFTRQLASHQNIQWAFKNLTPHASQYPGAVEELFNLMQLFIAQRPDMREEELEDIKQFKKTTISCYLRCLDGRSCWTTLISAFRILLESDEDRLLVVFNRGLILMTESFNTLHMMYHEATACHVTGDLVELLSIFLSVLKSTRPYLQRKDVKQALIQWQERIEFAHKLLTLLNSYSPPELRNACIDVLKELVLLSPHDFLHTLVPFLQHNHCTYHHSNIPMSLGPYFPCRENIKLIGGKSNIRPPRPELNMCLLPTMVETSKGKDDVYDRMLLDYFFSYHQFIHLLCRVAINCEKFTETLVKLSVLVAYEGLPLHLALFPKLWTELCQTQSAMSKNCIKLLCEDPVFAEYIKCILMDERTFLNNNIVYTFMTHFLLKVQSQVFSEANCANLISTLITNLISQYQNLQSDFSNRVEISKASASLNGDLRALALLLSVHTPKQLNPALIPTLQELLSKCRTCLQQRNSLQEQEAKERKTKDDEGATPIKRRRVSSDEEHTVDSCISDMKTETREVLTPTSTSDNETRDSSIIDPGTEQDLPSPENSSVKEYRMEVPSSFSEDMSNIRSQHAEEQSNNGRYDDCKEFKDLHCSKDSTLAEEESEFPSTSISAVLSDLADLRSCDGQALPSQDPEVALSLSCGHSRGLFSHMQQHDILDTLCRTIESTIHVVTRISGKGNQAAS

NS(=O)(=O)c1ccc(Cl)c(NC(=O)CCl)c1
inactive: USP34 -0.381 | USP36 -0.132 | USP38 0.0479 | USP39 0.175 | USP4 -0.198
